Experiments:
Assay in all cases: DAPPL (digital affinity profiling via proximity ligation, sequencing); 10 mM Tris-HCl pH 7.5, 50 mM NaCl, 1 mM DTT, 4% glycerol, room temperature, 30 min; GST-TFs on glutathione beads, 16-mer random dsDNA library, 0.1% formaldehyde crosslink after washing; high values mean tight binding
Conditions in all cases: protein: recombinant; tags: N-terminal GST; dsDNA, one strand shown
FLI1 = biological target: T1, FLI1 (Homo sapiens, UniProt Q01543 1-452)
T1 sequence: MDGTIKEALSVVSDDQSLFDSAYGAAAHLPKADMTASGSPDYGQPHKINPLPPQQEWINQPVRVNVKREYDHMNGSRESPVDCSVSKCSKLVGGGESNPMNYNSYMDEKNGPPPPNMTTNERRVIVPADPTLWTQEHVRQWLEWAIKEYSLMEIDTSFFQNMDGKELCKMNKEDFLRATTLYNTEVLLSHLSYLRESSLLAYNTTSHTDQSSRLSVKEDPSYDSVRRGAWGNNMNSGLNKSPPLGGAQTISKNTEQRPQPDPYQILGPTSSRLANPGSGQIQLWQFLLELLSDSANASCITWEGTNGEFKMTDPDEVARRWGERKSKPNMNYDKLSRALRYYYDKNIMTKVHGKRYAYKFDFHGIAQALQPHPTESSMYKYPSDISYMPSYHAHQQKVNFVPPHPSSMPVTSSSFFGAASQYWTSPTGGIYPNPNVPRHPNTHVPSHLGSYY
In short: (§1)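 Each value of binding signal is a hexamer's read frequency for a factor divided by the same hexamer's frequency in the tag-only sample. Barcoded, bead-captured GST fusions of human transcription factors made in yeast were pooled with that sample and incubated with 200 nmole of a random double-stranded 16-mer DNA library in Tris/NaCl/DTT/glycerol buffer at room temperature for 30 min. Washing, 0.1% formaldehyde crosslinking, proximity ligation, PCR and Illumina NextSeq500 sequencing followed.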

ELK1 = biological target: T2, ELK1 (Homo sapiens, UniProt P19419 1-428)
T2 sequence: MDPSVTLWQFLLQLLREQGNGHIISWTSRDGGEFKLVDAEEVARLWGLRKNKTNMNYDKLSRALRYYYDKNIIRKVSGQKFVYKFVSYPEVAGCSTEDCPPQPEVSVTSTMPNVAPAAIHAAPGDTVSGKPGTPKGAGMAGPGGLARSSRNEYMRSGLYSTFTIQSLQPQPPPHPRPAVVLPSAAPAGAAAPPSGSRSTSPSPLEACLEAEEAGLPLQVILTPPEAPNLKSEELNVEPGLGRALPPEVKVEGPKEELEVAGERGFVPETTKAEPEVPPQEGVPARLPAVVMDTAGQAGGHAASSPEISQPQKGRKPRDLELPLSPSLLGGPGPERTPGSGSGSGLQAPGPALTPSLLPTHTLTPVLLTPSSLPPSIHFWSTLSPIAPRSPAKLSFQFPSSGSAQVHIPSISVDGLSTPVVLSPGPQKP
In short: as §1

GABPA = biological target: T3, GABPA (Homo sapiens, UniProt Q06546 1-454)
T3 sequence: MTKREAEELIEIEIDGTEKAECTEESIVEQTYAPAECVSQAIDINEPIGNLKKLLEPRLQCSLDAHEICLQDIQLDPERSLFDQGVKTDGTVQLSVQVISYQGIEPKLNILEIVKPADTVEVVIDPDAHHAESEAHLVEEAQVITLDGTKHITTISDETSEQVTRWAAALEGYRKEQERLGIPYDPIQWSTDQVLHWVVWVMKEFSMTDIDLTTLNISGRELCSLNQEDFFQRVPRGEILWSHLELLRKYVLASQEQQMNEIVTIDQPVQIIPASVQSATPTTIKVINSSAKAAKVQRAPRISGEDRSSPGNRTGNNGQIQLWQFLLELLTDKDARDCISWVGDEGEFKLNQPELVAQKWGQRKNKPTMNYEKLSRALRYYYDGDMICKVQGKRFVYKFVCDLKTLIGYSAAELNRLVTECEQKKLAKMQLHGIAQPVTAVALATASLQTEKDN
In short: as §1

ERG = biological target: T4, ERG (Homo sapiens, UniProt P11308 1-479)
T4 sequence: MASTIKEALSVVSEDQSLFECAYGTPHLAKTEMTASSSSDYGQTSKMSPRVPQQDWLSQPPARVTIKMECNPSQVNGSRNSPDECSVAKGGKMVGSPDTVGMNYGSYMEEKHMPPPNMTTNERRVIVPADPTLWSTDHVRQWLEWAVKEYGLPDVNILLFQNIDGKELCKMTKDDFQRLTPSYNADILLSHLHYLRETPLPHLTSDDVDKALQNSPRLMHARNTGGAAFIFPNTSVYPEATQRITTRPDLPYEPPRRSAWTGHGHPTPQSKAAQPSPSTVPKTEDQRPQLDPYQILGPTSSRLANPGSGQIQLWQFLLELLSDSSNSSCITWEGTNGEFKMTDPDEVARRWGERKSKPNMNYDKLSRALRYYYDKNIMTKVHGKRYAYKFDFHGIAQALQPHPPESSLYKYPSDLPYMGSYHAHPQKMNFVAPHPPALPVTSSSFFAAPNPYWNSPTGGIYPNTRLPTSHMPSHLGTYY
In short: as §1

ELF1 = ELF1 (Homo sapiens, UniProt P32519 1-619)
In short: as §1

EHF = biological target: T5, EHF (Homo sapiens, UniProt Q9NZC4 1-300)
T5 sequence: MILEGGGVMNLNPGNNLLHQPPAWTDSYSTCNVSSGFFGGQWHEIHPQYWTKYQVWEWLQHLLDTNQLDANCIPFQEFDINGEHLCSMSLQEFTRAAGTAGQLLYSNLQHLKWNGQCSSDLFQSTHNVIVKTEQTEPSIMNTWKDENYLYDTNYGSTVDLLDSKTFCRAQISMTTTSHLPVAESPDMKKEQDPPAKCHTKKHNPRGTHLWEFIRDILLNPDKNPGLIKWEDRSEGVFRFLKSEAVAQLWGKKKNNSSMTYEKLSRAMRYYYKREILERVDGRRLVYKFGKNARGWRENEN
In short: as §1

SPI1 = SPI1 (Homo sapiens, UniProt P17947 1-270)
In short: as §1

SPIB = SPIB (Homo sapiens, UniProt Q01892 1-262)
In short: as §1

ELK3 = biological target: T6, ELK3 (Homo sapiens, UniProt P41970 1-407)
T6 sequence: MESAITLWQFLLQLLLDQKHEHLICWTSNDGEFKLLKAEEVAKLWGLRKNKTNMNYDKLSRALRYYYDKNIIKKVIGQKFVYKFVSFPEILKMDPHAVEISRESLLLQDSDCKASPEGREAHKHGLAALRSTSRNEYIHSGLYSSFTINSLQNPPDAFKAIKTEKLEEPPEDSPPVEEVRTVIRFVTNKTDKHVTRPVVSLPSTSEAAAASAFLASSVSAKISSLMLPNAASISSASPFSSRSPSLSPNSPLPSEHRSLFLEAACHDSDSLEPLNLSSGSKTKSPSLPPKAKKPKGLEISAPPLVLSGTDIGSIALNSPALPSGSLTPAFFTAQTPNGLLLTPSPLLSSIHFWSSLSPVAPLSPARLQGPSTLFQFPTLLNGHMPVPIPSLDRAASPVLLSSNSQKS
In short: as §1

ELF1, sequence (P32519 whole entry): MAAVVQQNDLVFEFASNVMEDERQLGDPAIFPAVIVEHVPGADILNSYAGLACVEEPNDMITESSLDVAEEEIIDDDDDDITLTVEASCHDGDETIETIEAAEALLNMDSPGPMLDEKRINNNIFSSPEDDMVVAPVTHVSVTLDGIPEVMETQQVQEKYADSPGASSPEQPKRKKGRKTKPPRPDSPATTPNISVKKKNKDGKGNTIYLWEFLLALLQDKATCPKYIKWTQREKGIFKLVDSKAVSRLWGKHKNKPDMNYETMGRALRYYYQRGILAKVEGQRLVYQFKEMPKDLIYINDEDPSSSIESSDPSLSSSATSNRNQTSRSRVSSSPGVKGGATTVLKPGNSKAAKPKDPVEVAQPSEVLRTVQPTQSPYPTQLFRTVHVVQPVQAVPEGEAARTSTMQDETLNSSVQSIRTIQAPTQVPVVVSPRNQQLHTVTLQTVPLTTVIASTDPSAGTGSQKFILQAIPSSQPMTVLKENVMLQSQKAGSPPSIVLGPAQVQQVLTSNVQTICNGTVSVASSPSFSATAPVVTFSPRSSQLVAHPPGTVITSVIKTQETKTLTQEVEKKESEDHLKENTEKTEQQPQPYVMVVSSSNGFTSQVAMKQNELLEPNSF
SPIB, sequence (Q01892 whole entry): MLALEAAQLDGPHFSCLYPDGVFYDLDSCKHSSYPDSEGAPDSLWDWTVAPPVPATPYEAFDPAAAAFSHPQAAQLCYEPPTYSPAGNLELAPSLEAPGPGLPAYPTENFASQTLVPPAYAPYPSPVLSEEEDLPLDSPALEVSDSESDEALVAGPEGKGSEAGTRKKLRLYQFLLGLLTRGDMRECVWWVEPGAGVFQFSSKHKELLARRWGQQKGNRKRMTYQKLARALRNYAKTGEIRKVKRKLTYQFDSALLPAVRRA

## GCTAAA
FLI1
  binding signal: 1.06 fold enrichment (6-mer frequency, TF over GST control)
ELK1
  binding signal: 1.12 fold enrichment (6-mer frequency, TF over GST control)
GABPA
  binding signal: 1.07 fold enrichment (6-mer frequency, TF over GST control)
ERG
  binding signal: 1.07 fold enrichment (6-mer frequency, TF over GST control)
ELF1
  binding signal: 1.08 fold enrichment (6-mer frequency, TF over GST control)
EHF
  binding signal: 1.06 fold enrichment (6-mer frequency, TF over GST control)
SPI1
  binding signal: 1.16 fold enrichment (6-mer frequency, TF over GST control)
SPIB
  binding signal: 1.14 fold enrichment (6-mer frequency, TF over GST control)
ELK3
  binding signal: 1.04 fold enrichment (6-mer frequency, TF over GST control)

Source: PMC7862700, “An all-to-all approach to the identification of sequence-specific readers for epigenetic DNA modifications on cytosine”
